Experimental data taken from the supplement of paper PMC11732987, “Enantioselective OTUD7B fragment discovery through chemoproteomics screening and high-throughput optimisation” (Communications Chemistry, 2025).

How the values were obtained:
Test in all cases: log2 ratio of Biotin-Ahx-Ub-VS probe labelling (fragment/DMSO); higher = less target engagement (more negative = stronger competition), active = hit call of the paper (q ≤ 0.05, log2 ratio ≤ -1)
Details in all cases: compound concentration: 200 uM; treatment time: 3 h
[1] = target: USP34 (UniProt Q70CQ2)
In short: (§1)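 Labelled DUBs from HEK293T lysate were NeutrAvidin-enriched, digested with LysC and trypsin, and run by diaPASEF LC-MS/MS. Before that, each 495 µg sample in Tris/CHAPS/IGEPAL buffer with protease inhibitors was treated in triplicate with fragment at 200 µM or vehicle for 3 h, then with Biotin-Ahx-Ub-VS at 0.5 µM final for 1 h. Values are average log2 ratios of fragment over vehicle by unpaired t-test, based on global-median-normalised Spectronaut label-free quantities from proteins with ≥2 unique peptides.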

[2] = target: T1, USP36 (UniProt Q9P275)
T1 sequence (whole entry): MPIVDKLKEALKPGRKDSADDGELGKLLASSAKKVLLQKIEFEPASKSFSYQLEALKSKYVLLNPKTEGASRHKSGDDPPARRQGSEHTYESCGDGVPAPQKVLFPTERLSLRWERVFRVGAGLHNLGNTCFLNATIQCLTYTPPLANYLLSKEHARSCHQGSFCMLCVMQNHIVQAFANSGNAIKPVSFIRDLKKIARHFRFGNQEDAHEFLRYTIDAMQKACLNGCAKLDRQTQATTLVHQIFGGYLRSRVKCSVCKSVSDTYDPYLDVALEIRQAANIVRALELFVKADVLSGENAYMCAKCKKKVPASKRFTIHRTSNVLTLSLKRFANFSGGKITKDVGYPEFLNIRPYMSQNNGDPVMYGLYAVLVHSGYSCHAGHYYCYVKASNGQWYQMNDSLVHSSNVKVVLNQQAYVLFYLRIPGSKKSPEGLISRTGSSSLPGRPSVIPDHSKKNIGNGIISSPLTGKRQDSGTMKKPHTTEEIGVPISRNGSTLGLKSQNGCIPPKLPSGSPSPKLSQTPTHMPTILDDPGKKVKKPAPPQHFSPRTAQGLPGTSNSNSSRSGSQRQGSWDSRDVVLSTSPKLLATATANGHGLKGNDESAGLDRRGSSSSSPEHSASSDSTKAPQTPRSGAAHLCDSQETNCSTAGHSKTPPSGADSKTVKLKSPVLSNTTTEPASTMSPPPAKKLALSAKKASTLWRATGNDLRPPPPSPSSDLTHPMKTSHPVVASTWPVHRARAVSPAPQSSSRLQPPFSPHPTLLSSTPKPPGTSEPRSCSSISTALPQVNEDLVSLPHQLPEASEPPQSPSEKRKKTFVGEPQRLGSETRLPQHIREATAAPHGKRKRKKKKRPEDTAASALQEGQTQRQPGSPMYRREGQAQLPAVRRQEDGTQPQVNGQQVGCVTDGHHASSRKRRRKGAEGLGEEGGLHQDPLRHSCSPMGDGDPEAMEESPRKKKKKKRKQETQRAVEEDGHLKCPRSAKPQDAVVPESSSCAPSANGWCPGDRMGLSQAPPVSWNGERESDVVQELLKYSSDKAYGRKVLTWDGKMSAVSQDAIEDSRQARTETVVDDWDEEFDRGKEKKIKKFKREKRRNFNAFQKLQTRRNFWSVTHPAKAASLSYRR
In short: as §1

[3] = target: T2, USP38 (UniProt Q8NB14)
T2 sequence (whole entry): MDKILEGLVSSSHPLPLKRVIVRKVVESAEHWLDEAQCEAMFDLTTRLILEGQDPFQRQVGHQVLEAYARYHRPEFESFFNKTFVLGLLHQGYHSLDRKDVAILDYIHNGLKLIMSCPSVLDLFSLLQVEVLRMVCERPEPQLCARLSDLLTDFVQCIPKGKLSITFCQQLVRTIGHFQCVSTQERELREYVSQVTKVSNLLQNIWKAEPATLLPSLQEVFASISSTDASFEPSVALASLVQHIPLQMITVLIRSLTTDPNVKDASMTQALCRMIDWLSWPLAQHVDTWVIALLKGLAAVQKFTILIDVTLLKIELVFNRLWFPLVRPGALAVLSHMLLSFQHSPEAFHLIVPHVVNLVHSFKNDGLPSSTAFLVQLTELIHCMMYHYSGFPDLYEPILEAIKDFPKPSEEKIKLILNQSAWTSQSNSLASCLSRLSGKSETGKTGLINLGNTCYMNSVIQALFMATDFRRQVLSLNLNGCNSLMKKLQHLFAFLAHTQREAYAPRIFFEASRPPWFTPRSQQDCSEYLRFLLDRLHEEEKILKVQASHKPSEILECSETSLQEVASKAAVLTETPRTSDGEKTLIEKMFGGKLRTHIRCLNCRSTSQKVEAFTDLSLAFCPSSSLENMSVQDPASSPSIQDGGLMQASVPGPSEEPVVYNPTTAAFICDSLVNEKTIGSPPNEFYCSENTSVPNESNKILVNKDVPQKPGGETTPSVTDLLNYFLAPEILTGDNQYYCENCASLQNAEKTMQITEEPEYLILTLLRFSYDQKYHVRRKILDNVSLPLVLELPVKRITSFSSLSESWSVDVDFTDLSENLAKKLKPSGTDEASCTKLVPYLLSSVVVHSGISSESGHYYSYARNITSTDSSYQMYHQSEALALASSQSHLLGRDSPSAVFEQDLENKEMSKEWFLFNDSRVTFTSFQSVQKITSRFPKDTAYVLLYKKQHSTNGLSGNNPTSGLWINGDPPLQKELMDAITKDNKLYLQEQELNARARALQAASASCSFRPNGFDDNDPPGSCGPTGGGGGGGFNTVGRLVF
In short: as §1

[4] = target: T3, USP39 (UniProt Q53GS9)
T3 sequence (whole entry): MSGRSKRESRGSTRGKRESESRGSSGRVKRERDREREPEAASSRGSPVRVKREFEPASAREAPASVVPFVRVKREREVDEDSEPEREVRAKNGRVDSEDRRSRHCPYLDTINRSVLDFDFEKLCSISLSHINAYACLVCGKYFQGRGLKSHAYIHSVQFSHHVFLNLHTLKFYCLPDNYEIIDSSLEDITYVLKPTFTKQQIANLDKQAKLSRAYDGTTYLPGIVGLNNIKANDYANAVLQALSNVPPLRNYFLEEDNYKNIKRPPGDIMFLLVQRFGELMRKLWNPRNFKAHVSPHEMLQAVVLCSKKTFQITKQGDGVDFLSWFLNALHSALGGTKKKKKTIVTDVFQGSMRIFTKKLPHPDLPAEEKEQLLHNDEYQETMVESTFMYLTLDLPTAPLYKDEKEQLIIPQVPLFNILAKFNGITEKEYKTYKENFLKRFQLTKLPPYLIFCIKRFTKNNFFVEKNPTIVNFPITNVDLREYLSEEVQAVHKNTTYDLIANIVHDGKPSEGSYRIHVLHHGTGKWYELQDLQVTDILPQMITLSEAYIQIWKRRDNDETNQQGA
In short: as §1

[5] = target: T4, USP4 (UniProt Q13107)
T4 sequence (whole entry): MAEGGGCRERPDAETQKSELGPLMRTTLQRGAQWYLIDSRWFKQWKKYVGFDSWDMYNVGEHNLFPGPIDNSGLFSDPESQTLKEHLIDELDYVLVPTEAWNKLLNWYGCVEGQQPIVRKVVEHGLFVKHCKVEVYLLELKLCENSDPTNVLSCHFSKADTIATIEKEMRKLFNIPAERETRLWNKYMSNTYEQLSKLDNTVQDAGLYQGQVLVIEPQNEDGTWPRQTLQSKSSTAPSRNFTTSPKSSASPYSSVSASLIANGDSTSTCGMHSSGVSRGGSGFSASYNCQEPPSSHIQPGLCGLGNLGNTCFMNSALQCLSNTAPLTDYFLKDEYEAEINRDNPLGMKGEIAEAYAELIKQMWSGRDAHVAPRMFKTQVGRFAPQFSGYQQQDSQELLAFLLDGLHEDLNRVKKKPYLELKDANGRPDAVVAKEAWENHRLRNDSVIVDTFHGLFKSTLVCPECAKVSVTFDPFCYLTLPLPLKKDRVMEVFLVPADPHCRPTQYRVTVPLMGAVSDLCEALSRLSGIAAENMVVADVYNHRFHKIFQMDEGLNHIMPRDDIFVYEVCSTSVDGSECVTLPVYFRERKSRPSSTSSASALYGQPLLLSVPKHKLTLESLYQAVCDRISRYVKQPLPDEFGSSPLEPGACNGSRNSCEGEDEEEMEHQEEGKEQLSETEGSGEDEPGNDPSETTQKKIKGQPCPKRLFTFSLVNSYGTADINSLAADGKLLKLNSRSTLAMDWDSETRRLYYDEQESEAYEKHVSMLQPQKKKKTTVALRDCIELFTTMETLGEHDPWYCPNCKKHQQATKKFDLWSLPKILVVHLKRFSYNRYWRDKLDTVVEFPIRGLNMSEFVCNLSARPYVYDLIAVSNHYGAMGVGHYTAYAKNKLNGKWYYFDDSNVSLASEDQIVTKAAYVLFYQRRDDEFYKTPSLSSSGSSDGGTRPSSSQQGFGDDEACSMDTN
In short: as §1

Measured: log2 ratio of Biotin-Ahx-Ub-VS probe labelling

Sequence of USP34 (Q70CQ2 whole entry, the tested form may be a part): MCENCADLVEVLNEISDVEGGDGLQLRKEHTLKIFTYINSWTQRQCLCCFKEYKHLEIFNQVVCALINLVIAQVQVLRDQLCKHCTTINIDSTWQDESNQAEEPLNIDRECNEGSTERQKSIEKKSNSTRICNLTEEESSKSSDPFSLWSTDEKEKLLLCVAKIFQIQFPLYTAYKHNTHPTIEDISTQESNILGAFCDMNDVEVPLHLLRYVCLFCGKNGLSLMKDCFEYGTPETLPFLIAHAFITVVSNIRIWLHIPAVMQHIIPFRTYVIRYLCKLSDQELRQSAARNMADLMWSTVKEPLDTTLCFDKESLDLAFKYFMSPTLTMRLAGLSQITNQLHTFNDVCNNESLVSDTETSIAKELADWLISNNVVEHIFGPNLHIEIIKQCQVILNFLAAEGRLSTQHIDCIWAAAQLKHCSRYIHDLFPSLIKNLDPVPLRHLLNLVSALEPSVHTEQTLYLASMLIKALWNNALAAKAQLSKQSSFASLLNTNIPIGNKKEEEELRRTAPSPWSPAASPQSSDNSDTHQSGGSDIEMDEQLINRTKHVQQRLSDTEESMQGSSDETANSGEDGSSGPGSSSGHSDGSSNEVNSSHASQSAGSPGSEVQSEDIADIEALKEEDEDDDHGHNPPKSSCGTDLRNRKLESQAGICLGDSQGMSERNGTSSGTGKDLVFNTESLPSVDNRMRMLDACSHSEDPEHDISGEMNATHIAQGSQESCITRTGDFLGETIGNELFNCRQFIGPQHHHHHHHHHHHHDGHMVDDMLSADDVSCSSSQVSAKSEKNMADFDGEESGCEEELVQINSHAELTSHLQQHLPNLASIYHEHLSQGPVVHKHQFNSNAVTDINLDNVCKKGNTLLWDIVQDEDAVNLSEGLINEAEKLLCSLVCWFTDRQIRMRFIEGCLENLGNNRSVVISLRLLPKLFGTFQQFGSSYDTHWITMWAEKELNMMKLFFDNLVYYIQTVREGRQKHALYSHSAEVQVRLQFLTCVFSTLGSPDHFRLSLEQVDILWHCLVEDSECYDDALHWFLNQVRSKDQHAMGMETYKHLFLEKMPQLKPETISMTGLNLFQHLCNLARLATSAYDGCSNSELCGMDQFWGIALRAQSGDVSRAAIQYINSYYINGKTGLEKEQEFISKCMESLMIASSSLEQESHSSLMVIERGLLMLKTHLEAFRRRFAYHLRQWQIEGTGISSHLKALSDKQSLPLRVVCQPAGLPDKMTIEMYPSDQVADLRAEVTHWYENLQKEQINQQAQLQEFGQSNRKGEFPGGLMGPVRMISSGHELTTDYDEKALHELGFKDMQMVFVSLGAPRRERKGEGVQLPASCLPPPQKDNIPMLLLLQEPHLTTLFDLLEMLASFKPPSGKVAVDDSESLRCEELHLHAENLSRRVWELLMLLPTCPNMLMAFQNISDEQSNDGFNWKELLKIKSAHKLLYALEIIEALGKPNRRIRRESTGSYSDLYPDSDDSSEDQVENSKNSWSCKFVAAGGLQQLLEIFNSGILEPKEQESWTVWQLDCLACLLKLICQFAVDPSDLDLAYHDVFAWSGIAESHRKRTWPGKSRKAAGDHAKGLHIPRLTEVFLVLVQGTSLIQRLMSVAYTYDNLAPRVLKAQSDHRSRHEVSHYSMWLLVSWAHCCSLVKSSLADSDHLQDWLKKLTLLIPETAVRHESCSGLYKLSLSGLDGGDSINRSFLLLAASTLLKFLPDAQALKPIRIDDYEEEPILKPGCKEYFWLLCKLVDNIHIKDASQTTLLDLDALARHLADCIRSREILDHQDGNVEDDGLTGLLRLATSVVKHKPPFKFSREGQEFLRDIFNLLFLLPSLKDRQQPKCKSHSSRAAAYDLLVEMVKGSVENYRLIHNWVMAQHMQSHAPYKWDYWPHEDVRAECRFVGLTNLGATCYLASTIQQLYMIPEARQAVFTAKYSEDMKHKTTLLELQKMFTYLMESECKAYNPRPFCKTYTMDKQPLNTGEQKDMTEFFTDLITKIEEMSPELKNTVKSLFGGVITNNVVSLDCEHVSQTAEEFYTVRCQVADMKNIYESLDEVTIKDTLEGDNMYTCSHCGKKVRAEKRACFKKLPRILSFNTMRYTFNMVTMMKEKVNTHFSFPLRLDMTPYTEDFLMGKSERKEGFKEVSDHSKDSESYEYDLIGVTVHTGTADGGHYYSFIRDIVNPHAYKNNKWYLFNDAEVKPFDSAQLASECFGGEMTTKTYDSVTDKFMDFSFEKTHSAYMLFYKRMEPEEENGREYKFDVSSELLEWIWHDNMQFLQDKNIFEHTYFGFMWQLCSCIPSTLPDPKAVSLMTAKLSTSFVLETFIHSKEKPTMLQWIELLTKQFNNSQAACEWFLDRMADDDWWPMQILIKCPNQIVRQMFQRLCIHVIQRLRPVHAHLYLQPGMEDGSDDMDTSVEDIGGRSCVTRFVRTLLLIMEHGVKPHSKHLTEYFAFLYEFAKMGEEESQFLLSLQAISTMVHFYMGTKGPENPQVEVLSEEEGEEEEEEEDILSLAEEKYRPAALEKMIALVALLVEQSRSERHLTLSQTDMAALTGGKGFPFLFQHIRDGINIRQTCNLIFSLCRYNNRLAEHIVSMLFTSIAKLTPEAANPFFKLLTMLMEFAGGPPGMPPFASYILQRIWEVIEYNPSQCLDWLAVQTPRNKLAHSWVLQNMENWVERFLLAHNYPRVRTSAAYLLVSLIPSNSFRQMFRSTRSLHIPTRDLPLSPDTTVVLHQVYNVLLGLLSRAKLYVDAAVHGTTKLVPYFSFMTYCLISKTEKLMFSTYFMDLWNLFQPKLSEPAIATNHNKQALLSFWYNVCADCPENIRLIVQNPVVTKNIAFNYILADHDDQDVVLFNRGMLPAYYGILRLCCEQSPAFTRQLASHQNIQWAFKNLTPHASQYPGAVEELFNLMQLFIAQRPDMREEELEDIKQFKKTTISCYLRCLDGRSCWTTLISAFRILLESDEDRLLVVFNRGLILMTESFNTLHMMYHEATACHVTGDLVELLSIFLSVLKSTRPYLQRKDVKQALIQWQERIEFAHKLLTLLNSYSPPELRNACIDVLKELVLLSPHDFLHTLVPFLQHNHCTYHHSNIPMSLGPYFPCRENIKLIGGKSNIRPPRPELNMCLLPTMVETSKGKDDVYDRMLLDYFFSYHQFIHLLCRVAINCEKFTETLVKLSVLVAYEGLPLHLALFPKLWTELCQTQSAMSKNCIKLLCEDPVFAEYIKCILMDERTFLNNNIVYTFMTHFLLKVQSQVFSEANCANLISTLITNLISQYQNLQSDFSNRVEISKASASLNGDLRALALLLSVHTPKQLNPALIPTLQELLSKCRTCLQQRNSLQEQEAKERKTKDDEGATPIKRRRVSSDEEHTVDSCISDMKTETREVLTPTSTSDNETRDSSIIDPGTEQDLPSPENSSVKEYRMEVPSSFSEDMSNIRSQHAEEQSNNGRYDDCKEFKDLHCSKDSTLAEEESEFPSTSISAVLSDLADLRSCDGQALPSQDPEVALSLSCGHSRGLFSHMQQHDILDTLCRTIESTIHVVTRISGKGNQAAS

O=C(CCl)Nc1ccc(F)cc1F
inactive: [1] -0.242 | [2] -0.306 | [3] 0.102 | [4] 0.37 | [5] -0.0254
